In PubChem BioAssay AID1159580 (chemical genetic matrix, 2015):
About 2,000 (36%) of roughly 5,500 compounds were called active. Another 18% or so got no clear call; they are omitted. Cut-off read from the data, not from the text of the source: active = normalized growth mostly below about 0.91 (no sharp cut-off); inconclusive = no clear call, values can overlap the other calls; inactive = mostly above about 0.92. The list shows a part of the results.

Assay: chemical genetic growth profiling, strain panel (AID 1159580);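 note: tested at 20 µM; growth read once vehicle control cultures reached saturation at 30 °C; 1 = growth at the plate median or of vehicle wells; lower values mean less growth of the strain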
Settings: growth OD

Measured: normalized growth

Clc1ccc(Cl)cc1
inactive: S. cerevisiae deletion strains, locus YAL013W, strain DEP1, stronger effect = lower value 1.01 | S. cerevisiae deletion strains, locus YBR021W, strain FUR4, stronger effect = lower value 1.01 | S. cerevisiae deletion strains, locus YBR229C, strain ROT2, stronger effect = lower value 1.01 | S. cerevisiae deletion strains, locus YCL029C, strain bik1, stronger effect = lower value 0.994 | S. cerevisiae deletion strains, locus YDL035C, strain GPR1, stronger effect = lower value 1.02 | S. cerevisiae deletion strains, locus YDL074C, strain BRE1, stronger effect = lower value 1.04 | S. cerevisiae deletion strains, locus YDL101C, strain DUN1, stronger effect = lower value 1.02 | S. cerevisiae deletion strains, locus YDL134C, strain PPH21, stronger effect = lower value 1 | S. cerevisiae deletion strains, locus YDL185W, strain tfp1, stronger effect = lower value 0.968 | S. cerevisiae deletion strains, locus YDL192W, strain arf1, stronger effect = lower value 0.983 | S. cerevisiae deletion strains, locus YDR101C, strain arx1, stronger effect = lower value 0.986 | S. cerevisiae deletion strains, locus YDR150W, strain NUM1, stronger effect = lower value 1 | S. cerevisiae deletion strains, locus YDR162C, strain NBP2, stronger effect = lower value 1.01 | S. cerevisiae deletion strains, locus YDR318W, strain mcm21, stronger effect = lower value 0.99 | S. cerevisiae deletion strains, locus YDR388W, stronger effect = lower value 0.988 | S. cerevisiae deletion strains, locus YDR502C, strain sam2, stronger effect = lower value 0.993 | S. cerevisiae deletion strains, locus YEL061C, strain CIN8, stronger effect = lower value 1 | S. cerevisiae deletion strains, locus YER110C, stronger effect = lower value 0.979 | S. cerevisiae deletion strains, locus YER155C, strain BEM2, stronger effect = lower value 1.01 | S. cerevisiae deletion strains, locus YER167W, strain BCK2, stronger effect = lower value 1.01 | S. cerevisiae deletion strains, locus YGL078C, strain dbp3, stronger effect = lower value 0.974 | S. cerevisiae deletion strains, locus YGL086W, strain mad1, stronger effect = lower value 1 | S. cerevisiae deletion strains, locus YGL248W, strain PDE1, stronger effect = lower value 1.01 | S. cerevisiae deletion strains, locus YGR078C, strain PAC10, stronger effect = lower value 1.02 | S. cerevisiae deletion strains, locus YGR135W, strain pre9, stronger effect = lower value 0.99 | S. cerevisiae deletion strains, locus YGR229C, strain SMI1, stronger effect = lower value 1.02 | S. cerevisiae deletion strains, locus YGR252W, strain gcn5, stronger effect = lower value 0.964 | S. cerevisiae deletion strains, locus YHR030C, strain SLT2, stronger effect = lower value 1.01 | S. cerevisiae deletion strains, locus YHR079C, strain IRE1 (second series), stronger effect = lower value 0.989 | S. cerevisiae deletion strains, locus YHR094C, strain hxt1, stronger effect = lower value 0.987 | S. cerevisiae deletion strains, locus YHR129C, strain ARP1, stronger effect = lower value 1.01 | S. cerevisiae deletion strains, locus YHR200W, strain rpn10, stronger effect = lower value 0.988 | S. cerevisiae deletion strains, locus YIL066C, strain RNR3, stronger effect = lower value 1.02 | S. cerevisiae deletion strains, locus YIL073C, strain SPO22, stronger effect = lower value 1.01 | S. cerevisiae deletion strains, locus YIL125W, strain kgd1, stronger effect = lower value 0.972 | S. cerevisiae deletion strains, locus YIR030C, strain dcg1, stronger effect = lower value 0.987 | S. cerevisiae deletion strains, locus YJL095W, strain BCK1, stronger effect = lower value 1.02 | S. cerevisiae deletion strains, locus YJL134W, strain LCB3, stronger effect = lower value 1.01 | S. cerevisiae deletion strains, locus YJL168C, strain set2, stronger effect = lower value 0.983 | S. cerevisiae deletion strains, locus YJL187C, strain SWE1 (second series), stronger effect = lower value 1.01 | S. cerevisiae deletion strains, locus YJR043C, strain POL32, stronger effect = lower value 1 | S. cerevisiae deletion strains, locus YJR075W, strain HOC1, stronger effect = lower value 1.01 | S. cerevisiae deletion strains, locus YKL009W, strain mrt4, stronger effect = lower value 1 | S. cerevisiae deletion strains, locus YKL068W, stronger effect = lower value 0.984 | S. cerevisiae deletion strains, locus YKL085W, strain MDH1 (second series), stronger effect = lower value 0.982 | S. cerevisiae deletion strains, locus YKL085W, strain MDH1, stronger effect = lower value 0.982 | S. cerevisiae deletion strains, locus YKL190W, strain CNB1, stronger effect = lower value 1.02 | S. cerevisiae deletion strains, locus YKR001C, strain vps1, stronger effect = lower value 0.989 | S. cerevisiae deletion strains, locus YLR039C, strain RIC1, stronger effect = lower value 1.04 | S. cerevisiae deletion strains, locus YLR058C, strain SHM2, stronger effect = lower value 1.01 | S. cerevisiae deletion strains, locus YLR102C, strain apc9, stronger effect = lower value 0.993 | S. cerevisiae deletion strains, locus YLR262C, strain YPT6, stronger effect = lower value 1.04 | S. cerevisiae deletion strains, locus YLR268W, strain sec22, stronger effect = lower value 0.999 | S. cerevisiae deletion strains, locus YLR330W, strain CHS5, stronger effect = lower value 1 | S. cerevisiae deletion strains, locus YLR342W, strain FKS1 (second series), stronger effect = lower value 0.997 | S. cerevisiae deletion strains, locus YLR371W, strain rom2, stronger effect = lower value 0.981 | S. cerevisiae deletion strains, locus YLR418C, strain cdc73, stronger effect = lower value 0.974 | S. cerevisiae deletion strains, locus YML016C, strain PPZ1, stronger effect = lower value 1.01 | S. cerevisiae deletion strains, locus YML032C, strain rad52, stronger effect = lower value 0.986 | S. cerevisiae deletion strains, locus YML124C, strain tub3, stronger effect = lower value 0.987 | S. cerevisiae deletion strains, locus YMR078C, strain ctf18, stronger effect = lower value 0.99 | S. cerevisiae deletion strains, locus YMR223W, strain ubp8, stronger effect = lower value 0.984 | S. cerevisiae deletion strains, locus YMR263W, strain SAP30, stronger effect = lower value 1.01 | S. cerevisiae deletion strains, locus YMR307W, strain GAS1, stronger effect = lower value 1.03 | S. cerevisiae deletion strains, locus YNL067W, strain RPL9B, stronger effect = lower value 1.02 | S. cerevisiae deletion strains, locus YNL128W, strain TEP1, stronger effect = lower value 1.02 | S. cerevisiae deletion strains, locus YNL153C, strain GIM3, stronger effect = lower value 1.01 | S. cerevisiae deletion strains, locus YNL233W, strain BNI4, stronger effect = lower value 1.02 | S. cerevisiae deletion strains, locus YNL250W, strain rad50, stronger effect = lower value 0.963 | S. cerevisiae deletion strains, locus YNL271C, strain bni1, stronger effect = lower value 0.98 | S. cerevisiae deletion strains, locus YNL298W, strain CLA4, stronger effect = lower value 0.98 | S. cerevisiae deletion strains, locus YNL307C, strain MCK1, stronger effect = lower value 0.991 | S. cerevisiae deletion strains, locus YNL322C, strain KRE1, stronger effect = lower value 1.01 | S. cerevisiae deletion strains, locus YNR052C, strain pop2, stronger effect = lower value 0.981 | S. cerevisiae deletion strains, locus YOL006C, strain TOP1, stronger effect = lower value 1.05 | S. cerevisiae deletion strains, locus YOL012C, strain htz1 0.71 | S. cerevisiae deletion strains, locus YOL147C, strain pex11, stronger effect = lower value 0.992 | S. cerevisiae deletion strains, locus YOR061W, strain CKA2, stronger effect = lower value 1.01 | S. cerevisiae deletion strains, locus YOR069W, strain VPS5, stronger effect = lower value 1.01 | S. cerevisiae deletion strains, locus YOR136W, strain idh2, stronger effect = lower value 0.985 | S. cerevisiae deletion strains, locus YOR144C, strain elg1, stronger effect = lower value 0.994 | S. cerevisiae deletion strains, locus YOR184W, strain ser1, stronger effect = lower value 0.997 | S. cerevisiae deletion strains, locus YOR316C, strain cot1, stronger effect = lower value 0.989 | S. cerevisiae deletion strains, locus YPL055C, strain LGE1, stronger effect = lower value 1.02 | S. cerevisiae deletion strains, locus YPL241C, strain CIN2, stronger effect = lower value 1.01 | S. cerevisiae deletion strains, locus YPR119W, strain clb2, stronger effect = lower value 0.988 | S. cerevisiae deletion strains, locus YPR141C, strain kar3, stronger effect = lower value 0.975 | S. cerevisiae deletion strains, locus YPR163C, strain tif3, stronger effect = lower value 0.991 | S. cerevisiae deletion strains, locus YPR167C, strain met16, stronger effect = lower value 0.985 | S. cerevisiae deletion strains, strain wtn01, stronger effect = lower value 0.987 | S. cerevisiae strains, strain wild type, stronger effect = lower value 1.01
